Hit rate of the full screen: of about 5,500 compounds, about 2,000 (36%) were called active. Roughly 18% stayed inconclusive and do not appear here. No stated cut-off is given here; in the data, active means normalized growth mostly below about 0.91 (no sharp cut-off); inconclusive means no clear call, values can overlap the other calls; inactive means mostly above about 0.92. The list shows a part of the results.
Assay: chemical genetic growth profiling, strain panel (AID 1159580);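 further: tested at 20 µM; growth read once vehicle control cultures reached saturation at 30 °C; 1 = growth at the plate median or of vehicle wells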
Conditions: growth OD

Measured: normalized growth

COc1ccc(-c2cc(C(F)F)nn2-c2ccc(S(N)(=O)=O)cc2)cc1F
inactive: S. cerevisiae deletion strains, locus YJR075W, strain HOC1, stronger effect = lower value 1.01 | S. cerevisiae deletion strains, locus YKL009W, strain mrt4, stronger effect = lower value 1.02 | S. cerevisiae deletion strains, locus YKL068W, stronger effect = lower value 1 | S. cerevisiae deletion strains, locus YKL085W, strain MDH1 (second series), stronger effect = lower value 1 | S. cerevisiae deletion strains, locus YKL085W, strain MDH1, stronger effect = lower value 1 | S. cerevisiae deletion strains, locus YKL160W, strain elf1, stronger effect = lower value 0.995 | S. cerevisiae deletion strains, locus YKL190W, strain CNB1, stronger effect = lower value 1 | S. cerevisiae deletion strains, locus YKR001C, strain vps1, stronger effect = lower value 1.01 | S. cerevisiae deletion strains, locus YKR026C, strain gcn3, stronger effect = lower value 1 | S. cerevisiae deletion strains, locus YKR091W, strain srl3, stronger effect = lower value 1.01 | S. cerevisiae deletion strains, locus YLL001W, strain dnm1, stronger effect = lower value 0.994 | S. cerevisiae deletion strains, locus YLL026W, stronger effect = lower value 1 | S. cerevisiae deletion strains, locus YLL041C, strain sdh2, stronger effect = lower value 1.01 | S. cerevisiae deletion strains, locus YLR027C, strain aat2, stronger effect = lower value 1 | S. cerevisiae deletion strains, locus YLR039C, strain RIC1, stronger effect = lower value 1.01 | S. cerevisiae deletion strains, locus YLR058C, strain SHM2, stronger effect = lower value 1.01 | S. cerevisiae deletion strains, locus YLR102C, strain apc9, stronger effect = lower value 1.01 | S. cerevisiae deletion strains, locus YLR113W, strain HOG1, stronger effect = lower value 1.05 | S. cerevisiae deletion strains, locus YLR221C, strain rsa3, stronger effect = lower value 1 | S. cerevisiae deletion strains, locus YLR258W, strain gsy2, stronger effect = lower value 1.01 | S. cerevisiae deletion strains, locus YLR262C, strain YPT6 (second series), stronger effect = lower value 1.01 | S. cerevisiae deletion strains, locus YLR262C, strain YPT6, stronger effect = lower value 0.992 | S. cerevisiae deletion strains, locus YLR268W, strain sec22, stronger effect = lower value 0.992 | S. cerevisiae deletion strains, locus YLR320W, strain mms22, stronger effect = lower value 0.962 | S. cerevisiae deletion strains, locus YLR330W, strain CHS5, stronger effect = lower value 1.01 | S. cerevisiae deletion strains, locus YLR342W, strain FKS1 (second series), stronger effect = lower value 1.08 | S. cerevisiae deletion strains, locus YLR342W, strain FKS1, stronger effect = lower value 0.991 | S. cerevisiae deletion strains, locus YLR357W, strain rsc2, stronger effect = lower value 0.995 | S. cerevisiae deletion strains, locus YLR370C, strain arc18, stronger effect = lower value 1.02 | S. cerevisiae deletion strains, locus YLR371W, strain rom2, stronger effect = lower value 1.03 | S. cerevisiae deletion strains, locus YLR384C, strain iki3, stronger effect = lower value 1 | S. cerevisiae deletion strains, locus YLR418C, strain cdc73, stronger effect = lower value 0.951 | S. cerevisiae deletion strains, locus YML016C, strain PPZ1, stronger effect = lower value 1 | S. cerevisiae deletion strains, locus YML032C, strain rad52, stronger effect = lower value 1.05 | S. cerevisiae deletion strains, locus YML120C, strain ndi1, stronger effect = lower value 0.999 | S. cerevisiae deletion strains, locus YML124C, strain tub3, stronger effect = lower value 1.01 | S. cerevisiae deletion strains, locus YMR058W, strain fet3, stronger effect = lower value 0.995 | S. cerevisiae deletion strains, locus YMR078C, strain ctf18, stronger effect = lower value 1.02 | S. cerevisiae deletion strains, locus YMR125W, strain sto1, stronger effect = lower value 1.02 | S. cerevisiae deletion strains, locus YMR129W, stronger effect = lower value 1.01 | S. cerevisiae deletion strains, locus YMR205C, strain PFK2, stronger effect = lower value 0.976 | S. cerevisiae deletion strains, locus YMR223W, strain ubp8, stronger effect = lower value 1.04 | S. cerevisiae deletion strains, locus YMR231W, strain pep5, stronger effect = lower value 1 | S. cerevisiae deletion strains, locus YMR263W, strain SAP30, stronger effect = lower value 0.996 | S. cerevisiae deletion strains, locus YMR307W, strain GAS1, stronger effect = lower value 1.04 | S. cerevisiae deletion strains, locus YNL067W, strain RPL9B, stronger effect = lower value 0.996 | S. cerevisiae deletion strains, locus YNL071W, strain lat1, stronger effect = lower value 0.996 | S. cerevisiae deletion strains, locus YNL128W, strain TEP1, stronger effect = lower value 1 | S. cerevisiae deletion strains, locus YNL153C, strain GIM3, stronger effect = lower value 0.982 | S. cerevisiae deletion strains, locus YNL183C, strain NPR1, stronger effect = lower value 1 | S. cerevisiae deletion strains, locus YNL209W, strain ssb2, stronger effect = lower value 1.01 | S. cerevisiae deletion strains, locus YNL233W, strain BNI4, stronger effect = lower value 1.01 | S. cerevisiae deletion strains, locus YNL248C, strain rpa49, stronger effect = lower value 0.996 | S. cerevisiae deletion strains, locus YNL250W, strain rad50, stronger effect = lower value 1.02 | S. cerevisiae deletion strains, locus YNL271C, strain bni1, stronger effect = lower value 1.02 | S. cerevisiae deletion strains, locus YNL298W, strain CLA4, stronger effect = lower value 1.02 | S. cerevisiae deletion strains, locus YNL307C, strain MCK1, stronger effect = lower value 1.03 | S. cerevisiae deletion strains, locus YNL322C, strain KRE1 (second series), stronger effect = lower value 1 | S. cerevisiae deletion strains, locus YNL322C, strain KRE1, stronger effect = lower value 1 | S. cerevisiae deletion strains, locus YNR049C, strain mso1, stronger effect = lower value 1.01 | S. cerevisiae deletion strains, locus YNR052C, strain pop2, stronger effect = lower value 1.03 | S. cerevisiae deletion strains, locus YOL006C, strain TOP1, stronger effect = lower value 1.02 | S. cerevisiae deletion strains, locus YOL012C, strain htz1 1.3 | S. cerevisiae deletion strains, locus YOL147C, strain pex11, stronger effect = lower value 1.01 | S. cerevisiae deletion strains, locus YOR001W, strain rrp6, stronger effect = lower value 1.01 | S. cerevisiae deletion strains, locus YOR061W, strain CKA2, stronger effect = lower value 1 | S. cerevisiae deletion strains, locus YOR069W, strain VPS5, stronger effect = lower value 1 | S. cerevisiae deletion strains, locus YOR070C, strain gyp1, stronger effect = lower value 1 | S. cerevisiae deletion strains, locus YOR080W, strain dia2, stronger effect = lower value 0.99 | S. cerevisiae deletion strains, locus YOR083W, strain WHI5, stronger effect = lower value 0.989 | S. cerevisiae deletion strains, locus YOR106W, strain vam3, stronger effect = lower value 0.993 | S. cerevisiae deletion strains, locus YOR136W, strain idh2, stronger effect = lower value 1.02 | S. cerevisiae deletion strains, locus YOR144C, strain elg1, stronger effect = lower value 1.01 | S. cerevisiae deletion strains, locus YOR184W, strain ser1, stronger effect = lower value 1.05 | S. cerevisiae deletion strains, locus YOR231W, strain MKK1, stronger effect = lower value 1.04 | S. cerevisiae deletion strains, locus YOR265W, strain rbl2, stronger effect = lower value 1.01 | S. cerevisiae deletion strains, locus YOR270C, strain vph1, stronger effect = lower value 0.976 | S. cerevisiae deletion strains, locus YOR290C, strain snf2, stronger effect = lower value 1.01 | S. cerevisiae deletion strains, locus YOR316C, strain cot1, stronger effect = lower value 1.01 | S. cerevisiae deletion strains, locus YPL051W, strain arl3, stronger effect = lower value 0.991 | S. cerevisiae deletion strains, locus YPL055C, strain LGE1, stronger effect = lower value 0.97 | S. cerevisiae deletion strains, locus YPL078C, strain atp4, stronger effect = lower value 0.998 | S. cerevisiae deletion strains, locus YPL106C, strain sse1, stronger effect = lower value 0.993 | S. cerevisiae deletion strains, locus YPL240C, strain hsp82, stronger effect = lower value 0.99 | S. cerevisiae deletion strains, locus YPL241C, strain CIN2, stronger effect = lower value 0.999 | S. cerevisiae deletion strains, locus YPL256C, strain CLN2, stronger effect = lower value 1.09 | S. cerevisiae deletion strains, locus YPR119W, strain clb2, stronger effect = lower value 1 | S. cerevisiae deletion strains, locus YPR141C, strain kar3, stronger effect = lower value 1.01 | S. cerevisiae deletion strains, locus YPR163C, strain tif3, stronger effect = lower value 1 | S. cerevisiae deletion strains, locus YPR167C, strain met16, stronger effect = lower value 1.01 | S. cerevisiae deletion strains, strain wtn01, stronger effect = lower value 1.02 | S. cerevisiae strains, strain wild type, stronger effect = lower value 1.01
